# Pf Dd2 growth – qHTS Primary assay for Inhibitors of Plasmodium falciparum Dd2 growth in vitro. 4.3% of 120,000 active. Potency, µM (doses to about 28.9 µM), for the others: at the top dose activity, negative = inhibition, actives largely listed as inhibitors. P. falciparum Dd2 growth, SYBR Green, 72 h; active = well fitted inhibition curve with a large enough effect;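 note: plate controls were DMSO vehicle for no effect and reference drug for full effect; nearly all actives have a fitted effect of over 65% in size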
#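 Infected erythrocytes (Dd2, 0.3% parasitemia, 2.5% hematocrit final) are added to compound in RPMI-1640/Albumax II medium, grown 72 h at 37C in low oxygen, then lysed with saponin/Triton-X containing SYBR Green and read by fluorescence.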
# The depositor's hits bear a star; i = inactive; [ ] = another dose, or the depositor's remark. The entries come from a sample that favours hits as a whole. Potency is the fitted concentration of half-maximal effect.
SMILES,Pf Dd2 growth
Cc1cc(C)c(NC(=O)Cn2c(=O)n(CCc3ccccc3)c(=O)c3ccccc32)c(C)c1,31%
Cc1noc2ncnc(N3CCCC(C(=O)NCCC(C)C)C3)c12 (configuration not stated),-15%
C#C[C@H]1CN2CC[C@H]1C[C@@H]2CNS(=O)(=O)c1ccc(Cl)cc1,5µM*
CC(C)CN(CC1CN(C(=O)c2ccc(Cl)c(Cl)c2)CCO1)C(=O)c1ccc(F)cc1 (configuration not stated),-6%
O=C(c1ccccc1)N1CCC(N(C(=O)C2CC2)C2CCOCC2)CC1,39%
COCC(=O)NC[C@H]1OC[C@@H](NCc2ccccc2F)[C@@H]1O,1%[44.1 µM]
Cc1cc(C)c(S(=O)(=O)N2CCCC2c2nncn2Cc2ccncc2)c(C)c1 (configuration not stated),-16%
O=S(=O)(NC[C@H]1C[C@@H]2CCN1C[C@@H]2CN1CCc2ccccc21)c1ccc(Cl)cc1,-15%
Cc1nc(-c2c3n(c(=O)n(Cc4ccccc4C)c2=O)CCCCC3)no1,-10%
Cc1nc(-c2ccccc2)cc([C@H]2CN3CC[C@H]2C[C@@H]3CNC(=O)C2CCC2)n1,i
COc1ccc(CNC(=O)CC[C@]23CC[C@](C)(O)C[C@H]2C(C)(C)C[C@@H]3NC(=O)c2cccs2)cc1,i
CC(=O)N1CCN(c2nc3c(s2)CC(C(=O)N2CCN(C4CCCC4)CC2)CC3)CC1 (configuration not stated),-16%
COC1CCN(S(=O)(=O)N2CCC3(CCCN(C(C)C)C3=O)C2)CC1 (configuration not stated),6%
CC(C)c1cc(C(=O)N2C[C@@H](C)[C@](O)(C3CC3)C2)nc2ncnn12,-4%
O=C(c1cccc(Cl)c1)N1CCC(N2CCCCCC2=O)CC1,-13%[44.1 µM]
O=c1ccc2cc(S(=O)(=O)N3CCCC3)ccc2[nH]1,42%
Cc1nc(-c2cccs2)cc([C@H]2CN3CC[C@H]2C[C@@H]3COC(=O)Nc2ccc(C(C)C)cc2)n1,7.1µM*
Cc1cccc(C(=O)Nc2cc(-c3nc4cccnc4s3)ccc2C)c1,4%
COc1ccc2ccc(OCc3nc(C(=O)N4CCCNC(=O)C4)co3)cc2c1,-13%
O=C(NC1CCN(c2cc(-c3ccc(Cl)cc3)[nH]n2)CC1)c1cccc(F)c1,80%
Cc1ccc(Oc2c(C(F)(F)F)oc3cc(OCC(=O)NC4CCCCC4)ccc3c2=O)cc1,-30%
CS(=O)(=O)N1CC2(CCCN2Cc2ccc(Cl)cc2)Cc2ccccc21 (configuration not stated),-20%
CCOc1ccc(CN(CCc2ccc3c(c2)OCO3)Cc2cc(OC)ccc2O)cc1,0.71µM*
COc1cc(Cl)c(C)cc1NC(=O)C1CCCN(c2ncnc3onc(-c4ccc(F)cc4)c23)C1 (configuration not stated),11µM*
O=C(NCCc1ccc(Cl)cc1)c1ccc(Cn2c(=O)[nH]c3ccccc3c2=O)cc1,-19%
SMILES,Pf Dd2 growth
C[S+](=O)([O-])N1CCC2(CC1)C(=NC1CCCC1)NC(=O)N2c1cc(F)cc(F)c1,24%
O=C(c1ccc2c(c1)OCO2)N1CCC2(CC1)N=C(c1ccc(Cl)cc1)NO2,7.9µM*
COc1ccc(-c2ccc3ncc(Nc4cccc(Cl)c4)n3n2)cn1,-7%[44.1 µM]
Cc1ccccc1CNC(=O)C1c2ccccc2CC(=O)N1C(C)C (configuration not stated),i
CCN(CC)C(=O)N1C[C@@H](Oc2cccnc2)C[C@@H]1C(=O)NC,-3%
CN1C(=O)C2(CCN(C(=O)Cc3ccccc3Cl)C2)c2ccccc21 (configuration not stated),3.2µM*
CCc1ccc2c(c1)c(=O)c(S(=O)(=O)c1ccc(F)cc1)cn2CC(=O)Nc1ccccc1OC,-29%
N#Cc1ccc(NS(=O)(=O)c2ccc(-c3cnc(C4CC4)o3)cc2)cc1,i
CC(C)Cc1cnc(C2CCCN(C(=O)OC(C)(C)C)C2)[nH]1 (configuration not stated),7.1µM*
Cc1nc(-c2ccc(N(C)C)cc2)cc([C@H]2CN3CC[C@H]2C[C@@H]3CNC(=O)c2ccccc2)n1,3.2µM*
CCc1nc2c(c(-c3ccc(Cl)cc3)n1)CN(Cc1ccc(N(C)C)cc1)CC2,8.9µM*
O=C(CN1C(=O)NC2(CCOCC2)C1=O)Nc1ccc(Br)cc1F,-4%
Cc1nc(-c2ccccc2)cc([C@H]2CN3CC[C@H]2C[C@@H]3CN(Cc2ccco2)Cc2ccco2)n1,1.1µM*
Cc1noc([C@@H]2CN(C(=O)c3ccncn3)C[C@H]2C(N)=O)n1,19%
O=C1CC(c2ccccc2)N(C(=O)CNC(=O)c2ccoc2)CCCCCCN1 (configuration not stated),-25%
CC1=C(C(=O)OCc2ccccc2)C(c2cccc(Cl)c2Cl)CC(=O)N1 (configuration not stated),17%
CC(=O)NC1(C)CCN(c2cccc(C(F)(F)F)c2)CC1,-19%[44.1 µM]
Cc1cnc(CNCC2(O)CNCCOC2)cn1 (configuration not stated),-13%

# Assay outcomes (PubChem)
